# Laboratory results: PubChem BioAssay AID2284376 (EPA ToxCast)
# Calls of active or inactive are those of the source. How the source made its calls: active means hit-call score of the fitted dose curve at least 0.9, where 1 is the maximum; inactive means score below 0.9.
# Target: Peroxisome proliferator-activated receptor gamma (Homo sapiens) (UniProt P37231)
# Experiment: ERF_TW_NR_COA_hPPARG: Eurofins (ERF) Nuclear Receptor (NR) Functional Coactivator Assay for human Peroxisome Proliferator-activated Receptor gamma (PPARg) Agonism, conducted at Taiwan lab site
# Method: ERF_TW_NR_COA_hPPARG is a biochemical, single-readout assay that uses extracted gene-proteins in a cell-free assay. Measurements were taken 16 hours after chemical dosing in a 96-well plate. See PPARgamma Human NHR Functional Agonist Coactivator Assay, Panlabs.ERF_TW_NR_COA_hPPARG is an assay component calculated from the ERF_TW_NR_COA_hPPARG assay. It is designed to measure FRET using a type of binding reporter as detected by fluorescence intensity of rosiglitazone with fluorimetry technology.Data from the assay component ERF_TW_NR_COA_hPPARG was analyzed at the assay endpoint, ERF_TW_NR_COA_hPPARG, in the positive analysis fitting direction relative to DMSO as the negative control and baseline of activity. Using a type of binding reporter, gain-of-signal activity can be used to understand changes in binding as they relate to gene PPARG. To generalize the intended target to other relatable targets, this assay endpoint is annotated to the nuclear receptor intended target family, where the subfamily is non-steroidal.
# Human recombinant PPARgamma receptors expressed in insect cells are used. […] Determination of the amount of complex formed is read spectrofluorimetrically (excitation: 337 nm, emission: 520/490 nm). Test compound-induced increase fluorescence by 50 percent or more (>/=50%) relative to 1 uM GW1929 response indicates possible PPARgamma receptor agonist activity. […]
# Chain of Peroxisome proliferator-activated receptor gamma (Homo sapiens) (P37231 whole entry, looked up): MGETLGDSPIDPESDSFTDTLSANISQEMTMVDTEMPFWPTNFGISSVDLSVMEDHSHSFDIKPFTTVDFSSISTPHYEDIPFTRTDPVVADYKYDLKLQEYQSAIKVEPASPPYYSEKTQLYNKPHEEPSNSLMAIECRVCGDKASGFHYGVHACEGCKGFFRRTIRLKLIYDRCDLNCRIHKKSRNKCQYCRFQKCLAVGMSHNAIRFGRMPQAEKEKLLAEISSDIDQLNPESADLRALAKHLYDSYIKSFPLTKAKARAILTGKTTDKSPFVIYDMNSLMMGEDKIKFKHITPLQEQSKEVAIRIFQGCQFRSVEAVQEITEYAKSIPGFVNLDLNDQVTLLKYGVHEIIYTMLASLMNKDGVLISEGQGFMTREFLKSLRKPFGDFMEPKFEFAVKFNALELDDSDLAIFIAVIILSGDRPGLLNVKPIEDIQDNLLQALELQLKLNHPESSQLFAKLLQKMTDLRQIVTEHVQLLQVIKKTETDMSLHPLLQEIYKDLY
structure (smiles),measurement,value
O=S(=O)(O)C(F)(F)C(F)(F)C(F)(F)C(F)(F)C(F)(F)C(F)(F)C(F)(F)C(F)(F)F,outcome,inactive
